Measured potencies and affinities stand elsewhere. The source made the active and inactive calls.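 Rule for the calls, unless noted: active = fitted half-maximal concentration within the tested range, moderate curve steepness, significant signal drop, and little compound fluorescence or bead-linkage interference; inactive = the rest.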

The target in one assay is Cell division control protein 42 homolog (Homo sapiens) (UniProt P60953). Kind of assay: activated mutant Cdc42 GTP-binding inhibitors, dose response, biochemical, multiplex bead flow cytometry, Bodipy-FL-GTP (AID 1333;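 active = fitted half-maximal concentration within the tested dose range, moderate curve steepness, a statistically real signal drop, and little compound fluorescence or tag-binding interference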). The following applies: bead-based flow cytometry; series mostly up to 100 µM. Background: Flow cytometry measures light scatter and fluorescence of single cells or particles in a stream.
Chain of Cell division control protein 42 homolog (Homo sapiens) (P60953 whole entry, looked up): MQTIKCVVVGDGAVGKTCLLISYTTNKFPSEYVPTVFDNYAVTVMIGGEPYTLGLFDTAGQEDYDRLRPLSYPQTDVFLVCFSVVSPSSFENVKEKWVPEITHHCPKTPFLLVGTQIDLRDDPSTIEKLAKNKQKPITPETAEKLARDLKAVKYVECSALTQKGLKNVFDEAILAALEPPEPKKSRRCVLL
As for `COc1cc2[nH]c(=S)nc(NCc3cccs3)c2cc1OC`, the result was inactive.
In the case of `Cc1nnc(N2CCOCC2)c2nn(-c3ccccc3)c(C)c12`, the outcome was inactive.
With `Cc1ccc(C(=O)c2ccccc2C(=O)O)cc1`, the compound was classed as inactive.
Still for that read-out and setting: then `COc1ccc(S(=O)(=O)N2CCCCC2)cc1NC(=O)c1ccc([N+](=O)[O-])o1`, with “inactive”.
`CCOc1ccc2c(c1)c(N=NC(=N)N)c(O)n2C`: the result was inactive.
The same measure, in the same setting: the result for `O=C(OC(C(=O)NCc1cccs1)c1ccccn1)c1cccs1` (stereo not given) reads “inactive”; that for `CCN(CC)c1ccc(/C=C(/C#N)c2nc3ccc(C)cc3[nH]2)c(OC(C)C)c1`, “inactive”.
As to `O=C(Nc1nccs1)c1ccc(-c2cccc([N+](=O)[O-])c2)o1`, the compound was classed as inactive.
As for `COc1ccc(-c2cc(C(F)(F)F)c3c(n2)sc2c(O)cc(=O)[nH]c23)c(OC)c1`, the compound was called inactive.
On the same count and under the same terms, the result for `COc1cc(N2CCCC2)c(OC)cc1/C=c1/sc2nc3ccccc3n2c1=O` reads “inactive”; that for `COC(=O)c1ccccc1NC(=O)CSCC(=O)Nc1ccccc1OC`, “inactive”; that for `O=C(O)c1cc([N+](=O)[O-])ccc1NCc1ccccc1Cl`, “inactive”.
The same measure, in the same setting: the result for `Cc1cc(NCc2ccccn2)n2c(nc3ccccc32)c1C#N` reads “inactive”; that for `COc1ccc(CC(C)N2CCN(Cc3ccccc3)CC2)c(OC)c1` (stereo not given), “inactive”.
Consider `O=c1n(Cc2ccc(Cl)cc2)c2sc3c(c2c2ncnn12)CCCC3`, for which the compound was classed as inactive.
On to `NC(=O)c1cc2nc(-c3ccco3)cc(C(F)(F)F)n2n1`, for which the outcome was inactive.
`CCN(CC)c1ccc(/C=C/C(=O)c2ccc(Br)cc2)cc1`: the result was inactive.
For the compound `COc1ccccc1OCCn1cc(C(=O)O)c2c(Cl)cccc21`, the compound was classed as inactive.
Turning to `O=C(c1cccnc1SCCc1ccccc1)N1CCOCC1`, the result was inactive.
For the compound `Cc1ccc(/C=N/NC(=O)C2CCN(Cc3ccc(F)cc3Cl)CC2)o1`, the result was inactive.
With `COCCNC(=S)Nc1cc(OC)c(OC)cc1C#N`, the call was inactive.
Regarding `COc1ccc(/C=N/NC(=O)c2cccnc2)cc1Cn1nc([N+](=O)[O-])c(Br)c1C`, the result was inactive.
Still for that read-out and setting: the result for `c1ccc(C2=Nn3c(nnc3-c3ccco3)SC2)cc1` reads “inactive”; that for `C=CCN1C(=NC(=O)CCCC(=O)O)SC2CS(=O)(=O)CC21` (stereo not given), “inactive”.
Take `COc1cccc2cc(-c3ccnc(=S)[nH]3)oc12`: the result was inactive.
On the same count and under the same terms, the result for `CCOc1c2ccc(C(=O)N[C@H](C)C3CCCCC3)cc2nn1CCOC` reads “inactive”; that for `O=C(NC1CC2CCCC(C1)N2C(=O)Nc1ccc(Cl)c(C(F)(F)F)c1)C1CC1` (stereo not given), “inactive”.
On the same count and under the same terms, the result for `CCC(C)NC(=O)CSc1nc2n[nH]c(C)c2c(=N)n1-c1ccc(OC)cc1` (stereo not given) reads “inactive”.
With `O=[N+]([O-])c1cc2oc3c(c2c(C=NCc2ccccc2)c1O)CCCC3`, the compound was classed as inactive.
Regarding `Cc1nnc(-n2ncc(C#N)c2N)c2nn(-c3cccc(Cl)c3)c(C)c12`, the compound was classed as inactive.
Turning to `Cc1ccc(-c2ccc(/C=C(\C#N)C(=O)Nc3cc(C)nn3-c3ccccc3)o2)cc1`, the outcome was inactive.
With `Cn1c(=O)c2c(nc(N3CCc4ccccc4C3)n2C)n(C)c1=O`, the compound was called inactive.
`Nc1c(S(=O)(=O)c2cccc(Cl)c2)c2nc3ccccc3nc2n1/N=C/c1ccc(O)c(O)c1`: the compound was classed as inactive.
Turning to `CSc1ncccc1C(=O)OCC(=O)N1CCOCC1`, the result was inactive.
On to `CCOc1cc(/C=N/NC(=O)c2cccs2)cc([N+](=O)[O-])c1O`, for which the outcome was inactive.
Turning to `O=c1c2ccccc2nc2c3ccccc3c(NCCO)nn12`, the compound was called inactive.
Turning to `COc1cc([N+](=O)[O-])cc(/C=N/NC(=O)c2ccc(NC(=O)c3ccc(C)cc3)cc2)c1O`, the outcome was inactive.
Consider `O=c1c2ccccc2nc2c3ccccc3c(NCCN3CCOCC3)nn12`, for which the result was inactive.
Take `O=c1c(/C=N/Nc2ccccc2)c(Sc2nnnn2-c2ccccc2)nc2ccccn12`: the compound was classed as inactive.
`COc1cccc(Nc2ccccc2C(=O)O)c1`: the call was inactive.

The target is the same in another assay. Kind of assay: wildtype Cdc42 GTP-binding inhibitors, dose response, biochemical, multiplex bead flow cytometry, Bodipy-FL-GTP (AID 1334). The following applies: bead-based flow cytometry, Bodipy-FL-GTP binding to GST-Cdc42; at 100 µM (top of the series) unless noted.
Take `COc1cc2[nH]c(=S)nc(NCc3cccs3)c2cc1OC`: the fluorescence, percent of control (lower = inhibition) worked out at 29.5%.
As to `Cc1nnc(N2CCOCC2)c2nn(-c3ccccc3)c(C)c12`, the fluorescence, percent of control (lower = inhibition) turned out to be 58.1%.
`Cc1ccc(C(=O)c2ccccc2C(=O)O)cc1`: the fluorescence, percent of control (lower = inhibition) was determined as 67.4%.
As for `COc1ccc(S(=O)(=O)N2CCCCC2)cc1NC(=O)c1ccc([N+](=O)[O-])o1`, the fluorescence, percent of control (lower = inhibition) came to 32.3%.
`CCOc1ccc2c(c1)c(N=NC(=N)N)c(O)n2C`: the fluorescence, percent of control (lower = inhibition) came to 32.4%.
As for `O=C(OC(C(=O)NCc1cccs1)c1ccccn1)c1cccs1` (stereo not given), the fluorescence, percent of control (lower = inhibition) was 83.4%.
`CCN(CC)c1ccc(/C=C(/C#N)c2nc3ccc(C)cc3[nH]2)c(OC(C)C)c1`: the fluorescence, percent of control (lower = inhibition) amounted to 96.1%.
Take `O=C(Nc1nccs1)c1ccc(-c2cccc([N+](=O)[O-])c2)o1`: the fluorescence, percent of control (lower = inhibition) came out at 31.6%.
On to `COc1ccc(-c2cc(C(F)(F)F)c3c(n2)sc2c(O)cc(=O)[nH]c23)c(OC)c1`, for which the fluorescence, percent of control (lower = inhibition) turned out to be 38.1%.
On to `COc1cc(N2CCCC2)c(OC)cc1/C=c1/sc2nc3ccccc3n2c1=O`, for which the fluorescence, percent of control (lower = inhibition) came out at 76%.
`COC(=O)c1ccccc1NC(=O)CSCC(=O)Nc1ccccc1OC`: the fluorescence, percent of control (lower = inhibition) turned out to be 37.9%.
Same read-out and setting: then `O=C(O)c1cc([N+](=O)[O-])ccc1NCc1ccccc1Cl`, with 96.9%.
Take `Cc1cc(NCc2ccccn2)n2c(nc3ccccc32)c1C#N`: the fluorescence, percent of control (lower = inhibition) was determined as 42.7%.
The same measure, in the same setting: then `COc1ccc(CC(C)N2CCN(Cc3ccccc3)CC2)c(OC)c1` (stereo not given), with 38.1%; and `O=c1n(Cc2ccc(Cl)cc2)c2sc3c(c2c2ncnn12)CCCC3`, with 78.9%.
Turning to `NC(=O)c1cc2nc(-c3ccco3)cc(C(F)(F)F)n2n1`, the fluorescence, percent of control (lower = inhibition) came out at 29.6%.
`CCN(CC)c1ccc(/C=C/C(=O)c2ccc(Br)cc2)cc1`: the fluorescence, percent of control (lower = inhibition) is 312%.
`COc1ccccc1OCCn1cc(C(=O)O)c2c(Cl)cccc21`: the fluorescence, percent of control (lower = inhibition) was 48.6%.
As for `O=C(c1cccnc1SCCc1ccccc1)N1CCOCC1`, the fluorescence, percent of control (lower = inhibition) was determined as 77.3%.
Take `Cc1ccc(/C=N/NC(=O)C2CCN(Cc3ccc(F)cc3Cl)CC2)o1`: the fluorescence, percent of control (lower = inhibition) was determined as 39%.
`COCCNC(=S)Nc1cc(OC)c(OC)cc1C#N`: the fluorescence, percent of control (lower = inhibition) turned out to be 40.8%.
On the same count and under the same terms, the result for `COc1ccc(/C=N/NC(=O)c2cccnc2)cc1Cn1nc([N+](=O)[O-])c(Br)c1C` reads 31.2%; that for `c1ccc(C2=Nn3c(nnc3-c3ccco3)SC2)cc1`, 34%.
Take `C=CCN1C(=NC(=O)CCCC(=O)O)SC2CS(=O)(=O)CC21` (stereo not given): the fluorescence, percent of control (lower = inhibition) came to 38.3%.
The same measure, in the same setting: the result for `COc1cccc2cc(-c3ccnc(=S)[nH]3)oc12` reads 33.3%; that for `CCOc1c2ccc(C(=O)N[C@H](C)C3CCCCC3)cc2nn1CCOC`, 94.9%; that for `O=C(NC1CC2CCCC(C1)N2C(=O)Nc1ccc(Cl)c(C(F)(F)F)c1)C1CC1` (stereo not given), 94.3%.
Still for that read-out and setting: then `CCC(C)NC(=O)CSc1nc2n[nH]c(C)c2c(=N)n1-c1ccc(OC)cc1` (stereo not given), with 36%; and `O=[N+]([O-])c1cc2oc3c(c2c(C=NCc2ccccc2)c1O)CCCC3`, with 44.5%; and `Cc1nnc(-n2ncc(C#N)c2N)c2nn(-c3cccc(Cl)c3)c(C)c12`, with 62.8%.
Take `Cc1ccc(-c2ccc(/C=C(\C#N)C(=O)Nc3cc(C)nn3-c3ccccc3)o2)cc1`: the fluorescence, percent of control (lower = inhibition) stood at 226%.
In the case of `Cn1c(=O)c2c(nc(N3CCc4ccccc4C3)n2C)n(C)c1=O`, the fluorescence, percent of control (lower = inhibition) came to 36.7%.
Turning to `Nc1c(S(=O)(=O)c2cccc(Cl)c2)c2nc3ccccc3nc2n1/N=C/c1ccc(O)c(O)c1`, the fluorescence, percent of control (lower = inhibition) came to 54.4%.
Same read-out and setting: then `CSc1ncccc1C(=O)OCC(=O)N1CCOCC1`, with 84.4%; and `CCOc1cc(/C=N/NC(=O)c2cccs2)cc([N+](=O)[O-])c1O`, with 25.2%; and `O=c1c2ccccc2nc2c3ccccc3c(NCCO)nn12`, with 27.1%.
For the compound `COc1cc([N+](=O)[O-])cc(/C=N/NC(=O)c2ccc(NC(=O)c3ccc(C)cc3)cc2)c1O`, the fluorescence, percent of control (lower = inhibition) worked out at 33%.
`O=c1c2ccccc2nc2c3ccccc3c(NCCN3CCOCC3)nn12`: the fluorescence, percent of control (lower = inhibition) is 42.6%.
Consider `O=c1c(/C=N/Nc2ccccc2)c(Sc2nnnn2-c2ccccc2)nc2ccccn12`, for which the fluorescence, percent of control (lower = inhibition) came out at 107%.
Regarding `COc1cccc(Nc2ccccc2C(=O)O)c1`, the fluorescence, percent of control (lower = inhibition) was found to be 92.6%.

These data come from PubChem BioAssay.
